# About 83,000 compounds went through this panel and 20% of them were active in at least one assay; those are over-represented in the sample as a whole.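 The endpoint reported here, percent growth, reads 100 for growth as untreated, 0 for no net growth and -100 for all cells dead.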 A number with no mark means an inactive call. The source made the active and inactive calls.
# Test system: EKVX NSCLC
# Assay: NCI-60 one-dose screen, 48 h (100 = growth as untreated, 0 = no growth, -100 = all killed)
# Details: 10 µM unless noted
# Procedure: Growth inhibition of the EKVX human Non-Small Cell Lung tumor cell line is measured as a screen for anti-cancer activity. Cells are grown in 96 well plates and exposed to the test compound for 48 hours. Compounds are tested at a single concentration, which is 10^-5 M for most compounds. The reported endpoint is percent growth (GI% or GIPRCNT), where numbers from 0 - 100% represent growth inhibition, and numbers from -100% - 0 represent cell death. For example, a value of 40 represents 60% growth inhibition. A value of 0 means no net growth occurred over the course of the experiment. A value of -40 indicates 40% of cells at the beginning of the experiment died by the end of the experiment. A value of -100 means all cells are dead at the end of the experiment.
# NCI-60 Human Tumor Cell Lines Screen was performed using the standard one-dose NCI protocol, which is described in more detail at https://dtp.cancer.gov/discovery_development/nci-60/default.htm.
# Compounds with GIPRCNT values below 10 were considered active. Activity score was based on GIPRCNT using the following formula: […]
# Score is 0 for GIPRCNT values of 100 or above, 50 for GIPRCNT values of 0, and 100 for GIPRCNT values of -100.
row,Compound,growth
1,O=C1CC(=O)N(c2ccccc2)O1,108%
2,O=C1C(=O)c2ccc(Br)cc2-c2cc(Br)ccc21,99.8%
3,Clc1cc(Cl)c(OCC#CI)cc1Cl,98.8%
4,Cn1cc(-c2csc(-c3cn(C)c4ncccc34)n2)c2cccnc21,86.6%
5,C=C(C)[C@@H]1C[C@H](O)Cc2cc(Cl)cc(Cl)c2N1,84.3%
6,O=C(C(=O)N1CCCCC1)c1ccc(OC2OC(CO)C(O)C(O)C2O)cc1 (stereo not given),111%
7,COc1cc2c(c(OC)c1OC)CCc1cnoc1-2,112%
8,COc1ccc(/C(=C2\O[C@@H]([C@H](O)CO)[C@H]3OC(C)(C)O[C@@H]23)c2cc(OC)c(OC)c(OC)c2)cc1O,97%
9,N#Cc1ccc(NC(=O)Nc2ccc(Oc3ccc(NC(=O)Nc4ccc(C#N)cc4)cc3)cc2)cc1,34.1%
10,Cc1nn(-c2ccccc2)c2nc3c(nc12)C(=O)CCC3,93.8%
11,COc1ccc2nc(-c3ccc(-n4cncc4-c4ccc(OC)c(N)c4)cc3)sc2c1,109%
12,CCN(CC)c1ccc(N=Nc2cc(Cl)ccc2Cl)c(NC(=O)CCC(=O)O)c1,79.7%
13,Cn1c(=O)c2nc(SCc3ccccc3)n(C)c2n(C)c1=O,123%
14,CCN1C2=C(SC(=S)C1=C1SC(C(=O)OC)=C(C(=O)OC)S1)SC(=Nc1ccc(OC)cc1)C2=O,34.7%
15,COc1ccc2[nH]c(-c3ccccc3)cc2c1,94.5%
16,Nc1nc(Cl)c2[nH]cnc2n1,99.5%
17,CCCOc1ccc2c(c1)CC[C@@H]1[C@@H]2CC[C@@]2(C)[C@H]1CC[C@]2(C)O,80%
18,CC(C)COCC(CN(Cc1ccccc1)c1ccccc1)N1CCCC1 (stereo not given),54%
19,COc1cc(C2NC(c3ccc(Cl)cc3)C(C)/C(=N/NC(N)=S)C2C)cc(OC)c1OC (stereo not given),107%
20,COc1ccc(C2=NNC(c3cc(Cc4ccc(O)c(C5CC(c6ccc(OC)cc6)=NN5)c4)ccc3O)C2)cc1 (stereo not given),30.9%

row,Compound,growth
1,Cc1cc([N+](=O)[O-])c(C)cc1C(=O)O,112%
2,Nc1ccc2c(c1)/C(=N/O)c1cc([N+](=O)[O-])ccc1-2,85.9%
3,CCCCCCCC/C=C/CCCCCCCC1=NC(C)(C)CN1CCO,58.5%
4,COc1ccc(-c2c(N)noc2-c2cc(OC)c3c(c2)OCCO3)cc1,37.1%
5,CCCc1cccc(CCC)c1O,98.9%
6,O=C(CCc1nnc(Cn2cncn2)o1)c1nc2ccccc2[nH]1,116%
7,NC(=O)c1ncn([C@@H]2O[C@H](CO)[C@@H](O)[C@H]2O)n1,96.9%
8,CC12CCC3C(CCC4CC(=O)/C(=C\O)CC43C)C1CCC(=O)O2 (stereo not given),106%
9,CCS(=O)(=O)OCCCl,105%
10,COc1ncc(-c2ccc3nccc(C#CCN4CCN(S(C)(=O)=O)CC4)c3c2)cc1NS(=O)(=O)c1ccc(F)cc1F,9.26% (active)
11,OC(Cc1cccnc1)c1ccccc1 (stereo not given),113%
12,CN(C)c1ccc2[nH]c3c(C(N)=O)cc(=O)c(=O)c=3oc2c1,100%
13,N#Cc1c(N)[nH]c(S)c1C#N,101%
14,O=C1CC(C(F)(F)F)=NN1C(=O)c1nn(-c2ccc(Cl)cc2)cc1O,79.5%
15,CCC1=C(c2ccc(OC)cc2)C(C)Oc2cc(OC(C)=O)ccc21 (stereo not given),75%
16,CCOC(=O)c1c(C)nc(C)c(C(=O)OCC)c1-c1cccnc1,105%
17,COc1ccc(/C=N\Nc2ccc([N+](=O)[O-])cn2)cc1OC,63.6%
18,COc1ccc(COC(C)=O)cc1,113%
19,COc1cc(/C=C2\COc3ccc(O)cc3C2=O)cc(OC)c1,94.8%
20,CCOC(=O)c1ccccc1OC(=O)NNc1ccccc1,92.8%

# Source: PubChem BioAssay (NCI)
